Bioassay records as filed in PubChem.
HT1080 IDH1KD tx: qHTS for induction of synthetic lethality in tumor cells producing 2HG: qHTS for the HT-1080-IDH1KD cell line | actives 2% (n = 360,000) | Potency, µM (top dose mostly 46.1 µM), without a hit: top-dose activity, negative = toxicity, usual class: cytotoxic | HT-1080 IDH1 knockdown viability, ATP luminescence, 48 h;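 further: potency means the concentration at half of the fitted maximal effect; 0% = DMSO wells and -100% = cell-free medium wells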
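Knockdown cells (IDH1KD HT-1080) received compounds 2 h after plating at 750 cells/well and were kept 48 h at 37 °C in 5% FBS RPMI. A CellTiter-Glo luminescence read gave % activity for curve fitting.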
TDP1 cell CPT: qHTS for Inhibitors of human tyrosyl-DNA phosphodiesterase 1 (TDP1): qHTS in cells in presence of CPT; Potency, µM (titrated, usually from 46.2 µM), inactives show top-dose activity change, negative = growth inhibition, most hits filed as inhibitors; AID 686979, 2013; chicken DT40 Tdp1-/-;hTDP1 cells + 20 nM CPT, ATP luminescence, 48 h; actives 12% (n = 420,000); further: potency means the concentration at half of the fitted maximal effect; nearly all actives have a fitted effect of over 55% in size
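Cell growth measured by CellTiter-Glo luminescence after a minimum 48 h, 37 C compound exposure with 20 nM CPT in Tdp1-knockout DT40 cells stably expressing hTDP1, seeded 400/well; qHTS titration format.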
TDP1 cell noCPT: qHTS for Inhibitors of human tyrosyl-DNA phosphodiesterase 1 (TDP1): qHTS in cells in absence of CPT; DT40 Tdp1-/- hTDP1 cells, no CPT, ATP luminescence, 48 h; Potency, µM (series often up to 46.2 µM), for inactives: top-dose activity change, negative = growth inhibition, actives largely listed as inhibitors; actives 15% (n = 420,000); AID 686978, 2013; further: potency means the concentration at half of the fitted maximal effect; nearly all actives have a fitted effect of over 55% in size
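Growth kinetics read by CellTiter-Glo luminescence after ≥48 hr at 37 °C. Cells: DT40 Tdp1-/- stably carrying human TDP1, 400 per well, compound exposure in the absence of CPT (DMSO vehicle).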
HT1080NT lethal: qHTS for induction of synthetic lethality in tumor cells producing 2HG: qHTS for the HT-1080-NT fibrosarcoma cell line. HT-1080-NT fibrosarcoma viability, CellTiter-Glo ATP luminescence, 48 h. Potency, µM (top dose mostly 46.1 µM), for the others: at the highest dose activity, negative = less viability, most hits filed as cytotoxic. actives 1.6% (n = 360,000);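 further: NT is the 2HG producing partner of a matched IDH1 knockdown line; potency means the concentration at half of the fitted maximal effect; 0% = DMSO-treated cells and -100% = media-only wells without cells; nearly all actives have a fitted effect of over 55% in size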
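Viability by CellTiter-Glo luminescence after 48 h compound exposure at 37C of HT-1080-NT cells (750/well, RPMI, 5% FBS). % activity scaled between DMSO wells and medium-only wells, then curve-fitted and categorized by curve class.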
IL-1B inflam inh: qHTS for Inhibitors of Inflammasome Signaling: IL-1-beta AlphaLISA Primary Screen; THP-1 LPS/ATP IL-1B secretion, AlphaLISA, 16 h; active compounds read low; activity change, % at 57.5 µM; actives 4.7% (n = 360,000); in the data active means activity change below about -50%; inconclusive means mostly about -30% to -49%
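Secreted IL-1B measured by AlphaLISA bead assay after 16 h compound exposure of THP-1 cells; compounds (final up to 57.5 uM) added 1 h before LPS (250 ng/mL) and ATP (1.25 mM) stimulation; lower signal means less secretion.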
ELG1 repair inh: qHTS screen for small molecules that inhibit ELG1-dependent DNA repair in human embryonic kidney (HEK293T) cells expressing luciferase-tagged ELG1. Potency, µM (highest dose often 46.1 µM), for the others: at the top dose activity change, negative = inhibition, hits mostly inhibitors. actives 2.3% (n = 330,000). HEK293T ELG1-luciferase reporter, luminescence, 16 h; DNA damage induced by 5-fluorouridine; further: potency means the concentration at half of the fitted maximal effect; nearly all actives have a fitted effect of over 55% in size
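Cells (2,000 per well) received 5-fluorouridine plus test compound or DMSO and were incubated 16 hr at 37 °C, 5% CO2. Luciferase activity was read by luminescence 30 min after ONE-Glo addition; signal suppression marked inhibition of damage-induced ELG1 function.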
An asterisk follows results filed as active; ? = inconclusive; · = not tested or not shown. Only some compounds are listed: those with a hit (about 19% of all), similar ones and a draw of the others. Unless noted, the call rests on the fitted dose curve; in most records, active means well fitted curve in the direction sought with a large enough effect; inconclusive means small, poorly fitted or top-dose-only effect, or another doubt; inactive means no such curve, though single readings can be large; an effect the other way counts as inactive or inconclusive. Unless noted, on the % scale 0 is the no-effect control and ±100 the full control effect.

SMILES | HT1080 IDH1KD tx | TDP1 cell CPT | TDP1 cell noCPT | HT1080NT lethal | IL-1B inflam inh | ELG1 repair inh
CCn1c(SCC(=O)N(C(C)C)C(C)C)nnc1-c1cc2ccccc2cc1O | -18% | 23µM* | 18µM* | -2% | -9 | ?
CC(=O)Nc1ccc(SCCN2CC[C@@H](C)CCC2=O)cc1 | 1% | 0% | -3% | 3% | -1 | 8%
CC(C)(C)Cc1c(-c2ccc(F)cc2)nc2ccc(Br)cn12 | 3% | ? | 16µM* | -2% | 55 | ·
CN(C)c1ncc2nc(-c3ccccc3)c(=O)n(Cc3cccs3)c2n1 | · | 13% | 11% | · | · | ·
COc1ccc(-c2sc3cc4c(cc3c2C#CC2(N)CCCCC2)OCO4)cc1 | ? | 8.2µM* | 12µM* | ? | -20 | 5%
O=C(Nc1ccc(F)c(Cl)c1)c1cccnc1 | 1% | ? | ? | 7% | -16 | ?
Cc1nc(N2CCN(C(=O)c3ccco3)CC2)c2c3c(sc2n1)CC(C)CC3 (stereo unspecified) | ? | 21µM* | 16µM* | -16% | -7 | ?
Clc1cccc(-c2nnc(-c3ccccc3)o2)c1 | -10% | 16µM* | 23µM* | -14% | -24 | ?
Cc1ccc2nc(C)cc(Nc3ccc4c(c3)OCCO4)c2c1 | ? | 22µM* | 13µM* | ? | ? | 23%
O=C(NC1CCCC1)C(c1ccccc1)n1c(Cc2cc(F)cc(F)c2)nc2ccccc21 (stereo unspecified) | ? | 18µM* | ? | ? | -5 | ·
N#Cc1ccccc1COc1cccc2c1CCCC2O (stereo unspecified) | -12% | ? | 15µM* | 5% | -16 | -2%
O=C(NC1CC(=O)N(c2ccc(Cl)cc2)C1)c1ccc2c(c1)OCO2 (stereo unspecified) | · | -17% | ? | · | · | ·
OC[C@@H](O)C(O)[C@H](O)CO | · | -5% | -5% | · | · | ·
Cc1cc(C)nc(NCCO)n1 | 16% | 23% | -1% | 9% | 8 | -18%
CC(=O)NC(c1ccccc1)c1nc(-c2cccc(CO)c2)cs1 (stereo unspecified) | ? | -19% | -10% | -2% | 23 | ·
Cc1nn2c(=O)cc(COc3ccc(/C=C(\C#N)C(=O)Nc4ccc(F)cc4)cc3)nc2s1 | · | -13% | 4% | · | · | ·
Cc1nc2ccccc2c2oc(C(=O)N3CCN(C(=O)c4ccco4)CC3)cc12 | -2% | ? | ? | -10% | -14 | ?
COc1ccc(CCC(=O)Nc2ccc(S(=O)(=O)N3CCCC3)cc2)cc1OC | 3% | -16% | -2% | 4% | -2 | -15%
O=C(Cc1cccc(NC(=O)C2CCN(C(=O)c3ccccc3)CC2)c1)Nc1cccc(C(=O)N2CCOCC2)c1 | 6% | 15% | -3% | 13% | 1 | ·
CCSc1nnc(NC(=O)C2CCN(C(=O)c3ccco3)CC2)s1 | · | -8% | -9% | · | · | ·
CCCc1nc2ccc(Br)cn2c1Cc1cccc(Cl)c1 | ? | 6.5µM* | 4.6µM* | ? | 13 | ·
Cc1onc(-c2ccccc2Cl)c1C(=O)N1CCN(C/C=C/c2ccccc2)CC1 | -26% | ? | 10µM* | 9% | -52* | ?
CCc1ccc(CNC(=O)CCCn2c(=O)c3cccn3c3cccnc32)cc1 | -5% | 16µM* | ? | -1% | ? | 2%
CCOc1c2ccc(C(=O)NCCCCc3ccccc3)cc2nn1CC | -3% | -18% | 1% | -1% | 17 | ?
COc1ccc(N(CC(=O)NCCc2ccccc2)S(=O)(=O)c2c(C)nn(C)c2C)cc1 | · | -12% | ? | · | · | ·
SMILES | HT1080 IDH1KD tx | TDP1 cell CPT | TDP1 cell noCPT | HT1080NT lethal | IL-1B inflam inh | ELG1 repair inh
COCCN(C(=O)CSc1nnc(-c2ccccc2F)o1)c1c(N)n(Cc2ccccc2)c(=O)[nH]c1=O | 9% | 0% | 1% | 10% | -6 | ·
COc1ccc(NS(=O)(=O)c2ccc(N3CCOCC3)c(NC(=O)c3ccc(OC)cc3)c2)cc1 | -20% | 16µM* | 16µM* | 0% | 3 | ?
CCCCCCCCN(CCCCCCCC)c1ccc(/C=C/c2ccnc3ccccc23)cc1 | · | -3% | -21% | · | · | ·
O=c1[nH]c(-c2ccccn2)nc(C(F)(F)F)c1Br | ? | 6.5µM* | 4.6µM* | ? | 48 | 9%
O=C(NCc1ccncc1)c1ccc2nc(Cc3ccccc3F)oc2c1 | -22% | 26µM* | ? | -16% | -7 | -10%
O=C(Cn1cc(C(=O)C(F)(F)F)c2ccccc21)N1CCCCCC1 | · | -18% | -6% | · | · | ·
O=c1c(-c2ccccc2)nc2cnc(Oc3ccccc3)nc2n1Cc1cccs1 | · | -8% | ? | · | · | ·
C=CCn1c(SCC(=O)c2ccccc2)nnc1-c1cc2ccccc2o1 | -5% | 23µM* | ? | -8% | -6 | -2%
O=C(c1ccccc1Cl)N1CCNCC1 | 11% | 4% | 0% | 6% | 7 | -5%
Cc1noc(C)c1COC(=O)c1cccc(S(=O)(=O)N2CCCCCC2)c1 | 21µM* | 15µM* | 15µM* | -10% | 15 | 5.8µM*
CC1CN(C(=O)c2ccc(COc3ccc(C(C)C)cc3)o2)CC(C)O1 (stereo unspecified) | ? | 16µM* | 21µM* | ? | -6 | ?
NNC(=O)COc1ccc(-c2n[nH]c(C(F)(F)F)c2-c2ccc(Br)cc2)c(O)c1 | 17% | -4% | -17% | 3% | 19 | ?
Cc1csc(SCCn2c(N3CCN(c4ccccc4)CC3)nc3c2c(=O)[nH]c(=O)n3C)n1 | 6% | 16µM* | 26µM* | -5% | -4 | ?
COc1ccc(NC(=O)/C(C#N)=C/c2ccc(OCc3cc(=O)n4nc(C)sc4n3)cc2)cc1 | · | -1% | -5% | · | · | ·
OC(CCN1CC2CCC(CC2)C1)(Cc1ccccc1)c1ccco1 (stereo unspecified) | 4% | ? | ? | -1% | -14 | ·
Cc1cc(C)cc(CC(=O)N2CCC2(C)C(=O)NS(=O)(=O)c2cccc(OC(F)F)c2)c1 (stereo unspecified) | 3% | 18% | -8% | 15% | 5 | ·
COc1cccc(C(c2sc3nc(-c4ccco4)nn3c2O)N2CCOCC2)c1 (stereo unspecified) | · | -3% | -10% | · | · | ·
